From ChEMBL document CHEMBL3433997, “St. Jude Leishmania screening dataset” (2016) come the findings set out here.

What all share (assay type): functional
The target in assay [1] is Solute carrier family 2, facilitated glucose transporter member 1 (Homo sapiens) (UniProt P11166). As to the kind of experiment: ST_JUDE_LEISH: Cytotoxicity at 2uM final concentration against transgenic Leishmania Mexicana promastigotes LmGLUT1 that are glucose transport deficient and complemented with the human glucose transporter GLUT1. Activity is measured by DNA content using SYBR green in vitro.

Assay [2] deals with Hexose transporter 1 (Plasmodium falciparum) (UniProt O97467). Nature of the assay: ST_JUDE_LEISH: Cytotoxicity at 2uM final concentration against transgenic Leishmania Mexicana promastigotes LmPfHT that are glucose transport deficient and complemented with the Plasmodium falciparum hexose transporter. Activity is measured by DNA content using SYBR green in vitro.
The target of assay [3] is Glucose transporter (Leishmania mexicana) (UniProt O61059). Nature of the assay: ST_JUDE_LEISH: Cytotoxicity at 2uM final concentration against transgenic Leishmania Mexicana promastigotes LmGT2 that are glucose transport deficient and complemented with the L. Mexicana glucose transporter 2. Activity is measured by DNA content using SYBR green in vitro.

Solute carrier family 2, facilitated glucose transporter member 1 (Homo sapiens), sequence (P11166 whole entry): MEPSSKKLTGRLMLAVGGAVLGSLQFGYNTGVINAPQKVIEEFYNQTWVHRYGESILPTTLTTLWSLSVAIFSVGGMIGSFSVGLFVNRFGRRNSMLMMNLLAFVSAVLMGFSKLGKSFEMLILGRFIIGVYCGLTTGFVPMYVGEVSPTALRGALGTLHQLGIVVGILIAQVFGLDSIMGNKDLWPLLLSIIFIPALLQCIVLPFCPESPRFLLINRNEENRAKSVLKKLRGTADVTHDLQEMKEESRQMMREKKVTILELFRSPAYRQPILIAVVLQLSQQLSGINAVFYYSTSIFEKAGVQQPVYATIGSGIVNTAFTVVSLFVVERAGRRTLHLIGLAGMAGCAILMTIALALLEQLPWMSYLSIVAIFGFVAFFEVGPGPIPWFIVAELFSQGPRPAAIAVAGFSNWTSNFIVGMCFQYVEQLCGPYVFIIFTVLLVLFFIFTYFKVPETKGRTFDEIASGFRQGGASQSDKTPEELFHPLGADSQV

As to `N=C(N)Nc1ccc(OCCCCCOc2ccc(NC(=N)N)cc2)cc1`, the inhibition – broadly, the change of the read-out against control, counted positive when it falls – in assay [1] came out at 13.7%; in assay [2] it was 20.2%; in assay [3] it was 0.71%.
As for `CC(C)CCNCc1c(O)ccc2ccccc12`, the results for the inhibition in assay [1], in assay [2] and in assay [3] were -2.54%, -0.86% and 3.37%, respectively.
Regarding `Nc1nonc1-c1nc2c(-c3cccc(Cl)c3)nccc2n1CCCNC(=O)Cc1ccc(Cl)cc1`, the figures for the inhibition in assay [1], in assay [2] and in assay [3] were 0.7%, 0.77% and 0.42%, respectively.
In the same order, the values of `Cc1cccc2nc(-c3cccc(-c4ccc(NC(=O)Cc5ccc[n+]([O-])c5)cc4)c3)[nH]c12` are 0.18%, 1.16% and 0.56%.
In the same order, the values of `COc1cc(Cc2cnc(N)nc2N)cc(OCCCCc2nnn[nH]2)c1OC` are -0.47%, 1.16% and -0.95%.
`Cc1ccc2nc(-c3ccc(C(=O)NC4CCN(Cc5ccccc5)CC4)cc3)[nH]c2c1C`: the inhibition in assay [1] was 11.5%; in assay [2], 7.69%; in assay [3] it was 0.84%.
For the molecule `N#CC1(CCCNCCc2ccc(O)cc2)CCCc2c(O)cccc21` (stereo not drawn), the inhibition turned out to be 14.1% in assay [1], 12% in assay [2] and 11.7% in assay [3].
For `CC1CN(Cc2csc(Nc3ccccc3)n2)CC(C)O1` (stereo not drawn), the results for the inhibition in assay [1], in assay [2] and in assay [3] were -0.51%, 0.99% and 3.5%, respectively.
With `COc1cc(NC(=O)N2CCc3ccc(OCCN4CCCCC4)cc32)cc(C(F)(F)F)c1`, the figures for the inhibition in assay [1], in assay [2] and in assay [3] were 0.69%, 1.18% and 3.59%, respectively.
Consider `Cc1ccccc1CCNC(=O)c1ccc(N2CCN(c3ccncc3)CC2)nc1`, for which the inhibition in assay [1] was 3.94%; in assay [2], 1.96%; in assay [3] it was 0.46%.
In the same order, the values of `NC(=O)c1cccc(CNC(=O)NC[C@H]2CN(Cc3ccc(Cl)c(Cl)c3)CCO2)c1` are 7.5%, 6.84% and 6.5%.
With `O=C(NCCCCCN1CCC(c2c[nH]c3ccccc23)C1)Nc1ccc(Cl)c(Cl)c1` (stereo not drawn), the inhibition came out at 3.7% in assay [1], 3.21% in assay [2] and 2.22% in assay [3].
With `O=S(=O)(Nc1ccc(CCN2CCCCC2CCN2CCCC2)cc1)c1ccc(-c2ccccc2)cc1` (stereo not drawn), the inhibition is 9.09% in assay [1], 14.3% in assay [2] and 3.63% in assay [3].
With `CC(=O)N1N=C(c2ccccc2)Sc2c1nc(-c1ccc(Cl)cc1)n2C(C)=O`, the inhibition in assay [1] was 1.37%; in assay [2], 1.41%; in assay [3], 3.09%.
On to `CC1(CCN2CCC(c3c[nH]c4cnccc34)CC2)CCCc2c(Br)cccc2C1=O` (stereo not drawn), for which the inhibition in assay [1] amounted to 54.7%; in assay [2] it was 25.4%; in assay [3], 95.5%.
`CCCCn1c(C(C)Oc2ccc(Cl)cc2Cl)nc2cc(S(N)(=O)=O)ccc21` (stereo not drawn): the inhibition was -0.86% in assay [1], -1.81% in assay [2] and -1.84% in assay [3].
For `Nc1c2c(nc3cc(NC(=O)c4ccc([N+](=O)[O-])cc4)ccc13)CCCC2`, the inhibition in assay [1] stood at 5.2%; in assay [2], 9.51%; in assay [3], 4.23%.
In the same order, the values of `Cc1cccc2nc(-c3cccc(-c4cccc(CNC(C)C)c4)c3)[nH]c12` are -0.63%, 0.85% and 0.35%.
As for `Cc1ccc(Nc2nc(C)cc(N3CCN(c4ccccc4)CC3)n2)cc1`, the inhibition in assay [1] was 5.18%; in assay [2], 5.92%; in assay [3], 2.13%.
For the molecule `CS(=O)(=O)c1cccc(-c2ccc3oc(C(N)=O)c(NC(=O)c4cccs4)c3c2)c1`, the inhibition in assay [1] turned out to be 7.71%; in assay [2], 6.5%; in assay [3], 5.71%.
`O=C(Nc1ccc(OC2CCN(Cc3ccco3)CC2)c(Cl)c1)c1ccc2ncccc2c1`: the figures for the inhibition in assay [1], in assay [2] and in assay [3] were 4.38%, 2.97% and 2.34%, respectively.
For `CC(CON1C(N)=NC(N)=NC1(C)C)Cc1ccc(Cl)cc1Cl` (stereo not drawn), the inhibition in assay [1] is -0.6%; in assay [2], -1.29%; in assay [3], -0.29%.
In the case of `Cc1cc(N)c2cc(NC(=O)CCC(=O)Nc3ccc4nc(C)cc(N)c4c3)ccc2n1`, the inhibition is 5.9% in assay [1], 6.01% in assay [2] and 8.34% in assay [3].
In the same order, the values of `CN(C)C(=O)O[C@@H]1CN[C@H](C#Cc2cc3ncnc(Nc4ccc5c(cnn5Cc5cccc(F)c5)c4)c3s2)C1` are 10.1%, 9.66% and 10.1%.
With `CC(C)(C)C/C=C\c1ccc(C(=O)NCC2CC2)cc1`, the inhibition in assay [1] was 6.73%; in assay [2], 9.04%; in assay [3], 3.76%.
As for `CC(C)Nc1nc(NCCc2c[nH]cn2)nc(NCc2ccc(Cl)c(Cl)c2)n1`, the results for the inhibition in assay [1], in assay [2] and in assay [3] were 3.82%, 0.13% and -0.25%, respectively.
Consider `COc1c(CN2CCOCC2)cccc1-c1cc2c(-c3ccc(C(=O)O)c(C(C)C)c3)ccnc2[nH]1`, for which the inhibition in assay [1] was determined as 4.23%; in assay [2], 3.17%; in assay [3], 3.15%.
Take `COc1ccc(NC(=O)/C=C/c2ccccc2Cl)cc1OCCN1CCC(N2CCCC2)CC1`: the inhibition came to 2.99% in assay [1], 3.87% in assay [2] and 4.44% in assay [3].
In the case of `CCCN1CCN(CCCNC(=O)c2cc3c(-c4ccc(Cl)cc4)nn(C)c3s2)CC1`, the inhibition turned out to be 18.3% in assay [1], 17.4% in assay [2] and 10.2% in assay [3].
Turning to `Cc1cccc(S(=O)(=O)Nc2cccc(CCN3CCC(N4CCCCC4)CC3)c2)c1`, the inhibition in assay [1] was 3.99%; in assay [2], -1.11%; in assay [3] it was 0.97%.
Regarding `COc1ccc(CNCc2ccc(-c3cccc(-c4nc5cc(C(F)(F)F)ccc5[nH]4)c3)cc2)cc1`, the figures for the inhibition in assay [1], in assay [2] and in assay [3] were -1.07%, -0.35% and -2.33%, respectively.
As for `O=[N+]([O-])c1cccc(/C=N/Nc2ccnc3ccc(C(F)(F)F)cc23)c1`, the inhibition in assay [1] amounted to 4.51%; in assay [2], 2.45%; in assay [3] it was 0.3%.
Turning to `Clc1cc(Nc2ncnc3sc(C#C[C@H]4CCCN4)cc23)ccc1OCc1cccnc1Cl`, the inhibition turned out to be 3.83% in assay [1], 4.71% in assay [2] and 3.35% in assay [3].
As for `O=C(/C=C/c1ccc(Cl)c(Cl)c1)NCCCCCN1CCC(NC(=O)Nc2ccc(F)c(Cl)c2)CC1`, the inhibition in assay [1] was 3.93%; in assay [2], 4.82%; in assay [3], 6.8%.
As to `COc1ccccc1C(=O)C1CCCN(C(=O)c2ccccc2C(F)(F)F)C1` (stereo not drawn), the inhibition in assay [1] is -0.79%; in assay [2], -0.77%; in assay [3], 9.65%.
Consider `O=C(N[C@H]1CCN(Cc2ccc(OCCN3CCCC3)c(Cl)c2)C1)c1ccc(Cl)c(Cl)c1`, for which the inhibition is 8.03% in assay [1], 16.6% in assay [2] and 6.8% in assay [3].
